{
  "source": "PubChem BioAssay (NCATS)",
  "note": "Records with an inconclusive call do not appear. Activity calls are given as the source filed them. Calls come from the whole dose curve; as a rule, active = well fitted cell-killing curve with a large enough effect; inconclusive = small, poorly fitted or top-dose-only effect; inactive = flat fitted curve, though single readings scatter. Potency is the fitted concentration of half-maximal effect.",
  "data": [
    {"experiment": "Cell Viability - LYMP2-015 (AID 971); note: nearly all actives have a fitted effect of over 55% in size;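 for activity change, negative = lower viability: 0% = DMSO only and full effect = 92 µM tetraoctylammonium bromide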", "settings": "LYMP2-015 lymphoblastoid cell viability; series mostly up to 92.2 µM; activity change, negative = lower viability: at the top concentration", "excerpt": "NIH Chemical Genomics Center [NCGC]\nNIH Molecular Libraries Screening Centers Network [MLSCN]\nNational Institutes of Environmental Health Sciences [NIEHS]\nNational Toxicology Program [NTP]\nWe have developed a 1536-well cell-based assay for quantitative high throughput screening (qHTS) against a number of cell lines to determine in vitro cytotoxicity of small molecules. This particular assay uses a human lymphoblastoid cell line (LYMP2-015) purchased from Coriell Institute for Medical Research.\nNCGC Assay Protocol Summary:\nThe CellTiter-Glo luminescent cell viability assay (Promega) is a homogeneous method to measure the number of viable cells in culture. The end point readout of this assay is based on quantitation of intracellular ATP, an indicator of metabolic activity, using the luciferase reaction. Luciferase catalyzes the oxidation of beetle Luciferin to oxyluciferin and light in the presence of ATP. The luminescent signal is proportional to amount of ATP present.\nUsing the CellTiter-Glo luminescent cell viability assay, the amount of cellular ATP was measured in the lymphoblastoid cell line with complete culture medium following compound treatment for 24 hours. The assay was performed in opaque white Kalypsys 1536-well plates. In the screen, tetraoctylammonium bromide was used as positive control. Library compounds were measured for their ability to cause acute toxicity in the cell line, as reflected by a decrease in intracellular ATP levels, in a concentration-dependent manner. […] AC50 values were determined from concentration-response data modeled with the standard Hill equation.\nqHTS protocol for CellTiter Glo lymphoblastoid cellular assay\n[Step] [Parameter] [Value] [Description]\n1. Reagent; 5 uL; 2500 lymphoblastoid cells/well\n2. Time; 5 hr; 37 C incubation\n4. Controls; 23 nL; Tetraoctylammonium bromide 6.4pM to 92 uM\n5. Time; 24 hr; 37 C incubation\n6. Reagent; 5 uL; CellTiter Glo reagent\n7. Time; 30 min; Room Temperature\n8. Detection; Luminescence; Viewlux plate reader\nKeywords: cell viability, cytotoxicity, lymphoblastoid cell line, luminescence, NTPHTS, NTPHTS_NCGC, NIEHS, DSSTox, MLSMR, MLSCN, NIH Roadmap, qHTS, NCGC", "values": [
      {"smiles": "c1ccc2c(c1)-c1cccc3c1c-2cc1ccccc13", "activity change, negative = lower viability": "-1.17% (inactive)"},
      {"smiles": "O=C=Nc1ccc(Cc2ccc(N=C=O)cc2)cc1", "activity change, negative = lower viability": "-3.72% (inactive)"},
      {"smiles": "CCC(C)Nc1ccc(NC(C)CC)cc1", "note": "(configuration not stated)", "Potency": "3.98 µM (active)"},
      {"smiles": "O=C(/C=C/c1ccc(O)c(O)c1)OC1C[C@](O)(C(=O)O)C[C@@H](O)[C@H]1O", "note": "(some centres not stated)", "Potency": "inactive"},
      {"smiles": "C/C=C1\\C(=O)C[C@H]2[C@@H]3CCC4=CC(=O)CC[C@]4(C)[C@H]3CC[C@]12C", "activity change, negative = lower viability": "-30% (inactive)"},
      {"smiles": "CCCCCC/C(C=O)=C\\c1ccccc1", "activity change, negative = lower viability": "-3.08% (inactive)"},
      {"smiles": "O=C1OC(O)C(C(Cl)Cl)=C1Cl", "note": "(configuration not stated)", "Potency": "25.1 µM (active)"},
      {"smiles": "Cc1cc(Nc2ccc(O)cc2)ccc1N", "Potency": "39.8 µM (active)"},
      {"smiles": "O=Cc1ccc(Cl)c(Cl)c1", "activity change, negative = lower viability": "-4.75% (inactive)"},
      {"smiles": "c1ccc2c(c1)ccc1cc3c(ccc4ccccc43)cc12", "activity change, negative = lower viability": "-18.1% (inactive)"},
      {"smiles": "CN1[C@H]2CC(OC(=O)[C@H](CO)c3ccccc3)C[C@H]1[C@H]1O[C@H]12", "note": "(some centres not stated)", "Potency": "inactive"},
      {"smiles": "Cc1cccc(O)c1C", "activity change, negative = lower viability": "-8.66% (inactive)"},
      {"smiles": "Cc1cc(O)c(C(C)(C)C)cc1Sc1cc(C(C)(C)C)c(O)cc1C", "Potency": "39.8 µM (active)"},
      {"smiles": "CC(=O)Nc1ccc(C(=O)CCl)cc1", "Potency": "5.01 µM (active)"},
      {"smiles": "CNc1ccc(O)cc1", "Potency": "5.01 µM (active)"},
      {"smiles": "CCCCCCCC[N+](CCCCCCCC)(CCCCCCCC)CCCCCCCC", "Potency": "7.94 µM (active)"},
      {"smiles": "O=[N+]([O-])c1cc([N+](=O)[O-])c2ccc(S(=O)(=O)O)cc2c1O", "activity change, negative = lower viability": "-9.84% (inactive)"},
      {"smiles": "C=CC(=O)OCCOCCOC(=O)C=C", "Potency": "15.8 µM (active)"},
      {"smiles": "CN(C)c1ccc(C2(c3ccc(N(C)C)cc3)OC(=O)c3cc(N(C)C)ccc32)cc1", "activity change, negative = lower viability": "1.59% (inactive)"},
      {"smiles": "Nc1ccc2cc3ccccc3cc2c1", "activity change, negative = lower viability": "-11.7% (inactive)"},
      {"smiles": "O=C(OCC(COC(=O)c1ccccc1)(COC(=O)c1ccccc1)COC(=O)c1ccccc1)c1ccccc1", "activity change, negative = lower viability": "1.45% (inactive)"},
      {"smiles": "C=C(C)c1ccccc1", "activity change, negative = lower viability": "3.55% (inactive)"}
    ]}
  ]
}
